Screens as filed in PubChem.
Bst PK mod – modulators of Bacillus stearothermophilus pyruvate kinase; purified pyruvate kinase, luminescence ATP production; ribose 5-phosphate activator present at AC10; Potency, µM; 51,000 compounds, 1.2% hits; AID 361; in the data active means potency below about 11 µM; inconclusive means mostly about 12 µM to 25 µM;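 the screen sought inhibitors and activators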;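 further: scaled between full activation by ribose 5 phosphate and full inhibition by luteolin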
GBA activity – modulators of human glucocerebrosidase; 48,000 compounds, 1.1% hits; AID 360; Potency, µM; purified enzyme, resorufin glucoside fluorescence (screen aimed at inhibitors), 20 min; P04062; in the data active means potency below about 15 µM; inconclusive means mostly about 16 µM to 33 µM;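 further: the screen sought inhibitors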
Target sequence (P04062 whole entry, looked up): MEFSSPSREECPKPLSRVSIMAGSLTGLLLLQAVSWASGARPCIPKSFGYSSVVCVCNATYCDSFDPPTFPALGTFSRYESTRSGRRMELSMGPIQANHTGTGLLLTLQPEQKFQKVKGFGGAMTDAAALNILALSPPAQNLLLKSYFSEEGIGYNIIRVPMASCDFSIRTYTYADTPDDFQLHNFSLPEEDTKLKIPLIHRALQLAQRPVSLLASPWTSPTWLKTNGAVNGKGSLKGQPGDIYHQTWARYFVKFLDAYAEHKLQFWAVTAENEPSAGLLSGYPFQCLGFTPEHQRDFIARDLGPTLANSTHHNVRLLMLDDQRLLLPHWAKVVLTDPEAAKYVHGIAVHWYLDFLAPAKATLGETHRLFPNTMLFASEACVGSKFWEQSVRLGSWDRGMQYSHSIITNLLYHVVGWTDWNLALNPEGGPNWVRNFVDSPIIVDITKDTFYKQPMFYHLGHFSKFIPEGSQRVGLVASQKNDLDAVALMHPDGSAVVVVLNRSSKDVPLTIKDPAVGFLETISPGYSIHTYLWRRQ
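Normal human glucocerebrosidase (0.2 nM final) was assayed with resorufin β-D-glucopyranoside (30 uM final) in 50mM citric acid/KH2PO4, 10mM sodium taurocholate, 0.01% tween-20, pH 5.9. Compounds were titrated; fluorescence (Ex 548, Em 600) read after 20 min at RT.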
The depositor's hits bear a star; i = inactive; ? = inconclusive; . = no result given. The list is not random: actives were taken first. Their share in the collection is about 2.3%. Potency means the concentration at half of the fitted maximal effect.

SMILES	Bst PK mod	GBA activity
CCc1ccc(OCC(=O)Nc2ncc3c(n2)CC(C)(C)CC3=O)cc1	>57	>77
COCCOC(=O)C1=C(C)NC(SCC(=O)NC(C)(C)C)=C(C#N)C1c1ccco1 (stereo not given)	>26	.
CC(C)(C)c1ccc(S(=O)(=O)NCCc2ccncc2)cc1	>57	?
COc1cccc(NC(=O)COC(=O)c2ccco2)c1	>57	>77
Cc1nnc(NC(=O)c2c(F)c(F)c(F)c(F)c2F)s1	>57	?
CC1CCN(C(=O)CSc2nnc(CSc3ncccn3)n2C)CC1	>57	>77
N#Cc1ccccc1NC(=O)c1ccccc1OCC(=O)Nc1ccc2c(c1)oc1ccccc12	>57	11*
Cc1cccc(C)c1NC(=O)CSc1nnc(Cn2nnc(-c3ccccc3)n2)n1-c1ccccc1	>57	>77
O=C(CCSc1nnnn1-c1ccccc1)N1CCOCC1	>57	>77
COC(=O)c1ccc(Cl)c(NC(=O)CN2CCOCC2)c1	>57	>77
COc1ccc(-c2nc3ccccc3c(=O)n2CCN2CCOCC2)cc1	>57	>77
COc1ccccc1OCc1ccc(C(=O)NC(C)(C)C)o1	>57	>77
COc1ccc(-c2cc3nc(C)cc(C)n3n2)c(OC)c1	>57	>77
O=C1c2ccccc2S(=O)(=O)N1CCOc1ccc(F)cc1	>57	>77
COCc1nnc(NC(=O)c2cccs2)s1	>57	?
COc1ccc2c(=O)c(-c3nc(C)cs3)coc2c1	4.1*	.
c1ccc(C2=Nn3c(nnc3-c3cc(-c4ccccc4)n[nH]3)SC2)cc1	>11	8.5*
COCC(=O)Nc1ccc(-c2cn3cccnc3n2)cc1	.	>77
O=C(c1ccco1)[C@@H]1[C@@H]2C(=O)N(c3ccc(Br)cc3)C(=O)[C@@H]2C2c3ccccc3C=CN21 (stereo not given in full)	7.2*	>77
O=C(O)c1ccc(NS(=O)(=O)c2cc(Cl)ccc2Cl)cc1O	i	>77
O=C(Cc1c[nH]c2ccccc12)NCc1ccc2c(c1)OCO2	>57	>77
O=C1NC(=S)S/C1=C1\Sc2ccccc2N1CCCS(=O)(=O)O	7.7*	>77
c1ccc(C2=Nn3c(nnc3-c3n[nH]c4c3CCC4)SC2)cc1	>57	.
CC(C)(C)NC(=O)C(c1ccncc1)N(C(=O)c1csnn1)C1CC1 (stereo not given)	9.1*	.
COc1cc(C)c(C(C)C)cc1S(=O)(=O)NCCCn1ccnc1	>57	.
SMILES	Bst PK mod	GBA activity
O=C(Nc1ccc(N2CCN(C(=O)c3ccco3)CC2)c(Cl)c1)c1cc2ccccc2o1	>57	?
COc1ccc(-c2nc(NC(=O)CSc3nnc(C)s3)ns2)cc1	.	>77
Clc1ccc(CSc2nnc(-c3ccccn3)n2Cc2ccco2)c(Cl)c1	>57	>77
Nc1ccc(CN2CCN(c3ccc4ccccc4n3)CC2)cc1	>57	>77
CCCn1c(=N)n(CC(O)c2ccco2)c2ccccc21 (stereo not given)	>57	>77
CC1CCN(CCCNC(=O)Cc2c(C(=O)O)n(C)c3ccccc23)CC1	>57	>77
COCc1nnc(NC(=O)c2ccc(NC(C)=O)cc2)s1	>57	6.8*
Cc1nc(Nc2ncc3c(n2)CCCC3=O)nc2ccccc12	>26	.
COC(=O)COc1ccc(S(=O)(=O)Nc2ccc(NC(C)=O)cc2)cc1C	>57	.
COC(=O)c1ccc(-c2nc3ccc(C)cc3o2)cc1	3.3*	>77
COc1ccc(C(=O)COC(=O)c2ccco2)cc1	3.1*	>77
CS(=O)(=O)N(CC(=O)NCc1ccc2c(c1)OCO2)Cc1ccccc1	>57	>77
Cc1cc(NCCCn2ccnc2)n2ncc(-c3ccccc3)c2n1	2*	.
O=C(Nc1nc(-c2ccc(S(=O)(=O)N3CCCCCC3)cc2)cs1)c1cccs1	>57	14*
CCCCCn1c(CN2CCN(c3cc(Cl)ccc3C)CC2)nc2c1c(=O)[nH]c(=O)n2C	>57	>77
N#CCCS(=O)(=O)c1nnnn1-c1ccccc1	>57	>77
COc1ccc(CNc2nc(-c3cccnc3)nn2C(=O)c2ccco2)cc1	>57	11*
COC(=O)c1ccc(CSc2nc3c(c(=O)n2-c2ccc(Br)cc2)SCC3)o1	>57	4.9*
COc1ccc(-c2ccc(-c3noc(-c4ccccc4OC)n3)c(OC)n2)cc1	>57	12*
CC(=O)c1sc2nc(-c3cccs3)cc(C(F)(F)F)c2c1N	>57	14*
